VACV mCherry inh: inhibitors of vaccinia virus infection (mCherry reporter signal) | Vaccinia virus mCherry reporter infection, fluorescence | Potency, µM (doses to about 36.5 µM), without a hit: top-dose activity change, negative = inhibition, hits mostly inhibitors | 310,000 tested, 0.63% active | AID 720579; calls by dose curve; tested in A549 cells; also: nearly all actives have a fitted effect of over 35% in size
VACV Venus inh: inhibitors of vaccinia virus (Venus reporter) | Vaccinia virus Venus reporter expression, fluorescence | 330,000 tested, 0.46% active | Potency, µM (doses to about 36.5 µM), without a hit: at the top dose activity change, negative = inhibition, most hits filed as inhibitors | AID 720580; calls by dose curve; tested in A549 cells; also: nearly all actives have a fitted effect of over 30% in size
FMDV inh: antivirals against foot and mouth disease virus | FMDV antiviral cell-based qHTS | 410,000 tested, 1.2% active | Potency, µM (titrated, usually from 57.9 µM), for inactives: top-dose activity change, negative = inhibition, most hits filed as inhibitors | AID 1159524; calls by dose curve; tested in HEK293T cells; also: read-out not given here; nearly all actives have a fitted effect of over 45% in size
MARV entry inh: Marburg virus entry inhibition. Marburg virus pseudotyped entry inhibition, cell reporter. Potency, µM (doses to about 37.8 µM), for the others: at the top dose activity change, negative = inhibition, usual class: inhibitors. 300,000 tested, 1.8% active; calls by dose curve; tested in HEK293 cells
Lassa entry inh: inhibitors of Lassa virus binding or cell entry | Lassa virus pseudotype entry inhibition, cell reporter | Potency, µM (highest dose often 37.9 µM), for inactives: at the top dose activity change, negative = inhibition, actives largely listed as inhibitors | 300,000 tested, 1.2% active | AID 540256; calls by dose curve; tested in HEK293 cells; also: nearly all actives have a fitted effect of over 50% in size
Sm TGR block: inhibitors of Schistosoma mansoni thioredoxin glutathione reductase | purified TGR, DTNB reduction, TNB absorbance 405 nm | Potency, µM (top dose mostly 114 µM), inactives show top-dose activity change, negative = inhibition, most hits filed as inhibitors | 360,000 tested, 3% active; active = well fitted inhibition curve with a large enough effect; inconclusive = small, poorly fitted or top-dose-only effect; inactive = no such curve, though single readings can be large or run the other way; also: nearly all actives have a fitted effect of over 60% in size
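Kinetic colorimetric format: TGR-catalysed, NADPH-driven DTNB reduction monitored via TNB absorbance. Enzyme dispensed at 20 nM; compound exposure 15 min at room temperature before reaction start.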
Starred values were filed as active, the others as inactive; [ ] = remark or other dose. In the library only some 5.4% were active in any assay of this set; here they are far more common. % is scaled to controls: 0 for no effect and ±100 for the full control effect; potency is read from the fitted curve at half-maximal effect.

Results for COc1ccc(CC2C(=O)N(C)C(=O)N(C)C2=O)c(OC)c1 ?
VACV mCherry inh: -9%; VACV Venus inh: -9%; FMDV inh: -14%; MARV entry inh: 2%; Lassa entry inh: 7%; Sm TGR block: inconclusive

How did O=C(CCl)Nc1cccc(S(=O)(=O)NC2=NCCC2)c1 do in these assays?
FMDV inh: -25%; Sm TGR block: 6.3µM*

What do the screens show for `c1ccc2c(c1)nc1n2C2(N3CCOCC3)CCCC2C1N1CCOCC1` (configuration not stated)?
FMDV inh: -21%; MARV entry inh: 12%; Lassa entry inh: 2%; Sm TGR block: 32µM*

How did COc1cc(CN2CC(=O)N(c3cccc(Cl)c3C)C2=S)cc(OC)c1OC do in these assays?
FMDV inh: inconclusive; Sm TGR block: 4%

What do the screens show for `COc1nccnc1NS(=O)(=O)c1ccc(NC(=S)NC(=O)c2cccc(F)c2)cc1`?
VACV mCherry inh: -19%; VACV Venus inh: -14%; FMDV inh: 27%; MARV entry inh: 12%; Lassa entry inh: 0%; Sm TGR block: 45µM*

How did COc1cc(C(=O)N/N=C(\c2ccccc2)c2ccccn2)cc(OC)c1OC do in these assays?
FMDV inh: 40µM*; Sm TGR block: -1%

How did CC1(C(=O)N2CCN(c3ccc([N+](=O)[O-])cc3)CC2)CC1(Cl)Cl (configuration not stated) do in these assays?
FMDV inh: 20µM*; Sm TGR block: -19%

Results for CC[C@H]1CN2CCc3cc(OC)c(OC)cc3C2C[C@@H]1C[C@H]1NCCc2cc(OC)c(OC)cc21 (some centres not stated) ?
VACV mCherry inh: 0.5µM*; VACV Venus inh: 0.89µM*; FMDV inh: -20%; Sm TGR block: -5%

How did CC1(C)CN=c2s/c(=C\c3ccc(Cl)cc3)c(=O)n2C1 do in these assays?
VACV mCherry inh: 10µM*; VACV Venus inh: inconclusive; FMDV inh: 19%; MARV entry inh: inconclusive; Lassa entry inh: -23%; Sm TGR block: 22%

What do the screens show for `CCOC(=O)C1C(=O)C=C(c2ccc(Br)cc2)CC1c1ccco1` (configuration not stated)?
FMDV inh: inconclusive; MARV entry inh: inconclusive; Lassa entry inh: 15µM*; Sm TGR block: -29%

How did O=C(O)/C=C/C(=O)Nc1ccc(N2CCOCC2)nc1N1CCOCC1 do in these assays?
VACV mCherry inh: inactive; VACV Venus inh: 3%; FMDV inh: 1%; MARV entry inh: 4%[46.1 µM]; Lassa entry inh: 10%[46.1 µM]; Sm TGR block: 2.2µM*

How did S=C1N(c2ccccc2)C(c2ccccc2)N2CCCN12 (configuration not stated) do in these assays?
VACV mCherry inh: -10%; VACV Venus inh: -9%; FMDV inh: -11%; MARV entry inh: -1%; Lassa entry inh: 18µM*; Sm TGR block: -8%

How did Cc1c(Cl)cccc1NC(=S)NC(=O)c1cncc(Br)c1 do in these assays?
VACV mCherry inh: inactive; VACV Venus inh: -10%; FMDV inh: -8%; MARV entry inh: -5%[46.1 µM]; Lassa entry inh: 3.2µM*

How did CCCC(=O)Nc1ccc2c(c1)nc1n2CCN(CCOC)C1 do in these assays?
VACV mCherry inh: -9%; VACV Venus inh: -17%; FMDV inh: 3%; MARV entry inh: inconclusive; Lassa entry inh: inconclusive; Sm TGR block: 20µM*

What do the screens show for `COCCn1nnnc1C(C(C)C)N(Cc1ccccc1)Cc1cc2cc(OC)ccc2[nH]c1=O` (configuration not stated)?
VACV Venus inh: -23%; FMDV inh: 0%; MARV entry inh: -7%[46.1 µM]; Lassa entry inh: inconclusive; Sm TGR block: 0%

Results for CC(=O)CCC1C2C(O)C(C(C)C)C(OC(=O)/C=C/c3ccccc3)CC12C (configuration not stated) ?
VACV mCherry inh: 6%; VACV Venus inh: -2%; FMDV inh: inconclusive; Sm TGR block: 0%

How did O=C(Nc1ccc2oc(=O)ccc2c1)c1ccc(-c2ccc(Cl)cc2)o1 do in these assays?
VACV mCherry inh: -15%; VACV Venus inh: -11%; FMDV inh: -15%; MARV entry inh: inconclusive; Lassa entry inh: -3%; Sm TGR block: -21%

How did C=CCOc1cccc(C2C(C(=O)c3ccco3)=C(O)C(=O)N2CCN2CCOCC2)c1 (configuration not stated) do in these assays?
VACV mCherry inh: inactive; VACV Venus inh: -10%; FMDV inh: 16%; MARV entry inh: 8%[46.1 µM]; Lassa entry inh: 3%; Sm TGR block: 25µM*

What do the screens show for `COc1ccc(Nc2cc(NCCCO)c([N+](=O)[O-])c3nonc23)cc1`?
FMDV inh: -24%; MARV entry inh: -5%; Sm TGR block: 3%

What do the screens show for `COC(=O)c1cc(S(=O)(=O)N2CCN(c3ccc(OC)cc3)CC2)c[nH]1`?
VACV mCherry inh: -10%; VACV Venus inh: -14%; FMDV inh: -8%; Lassa entry inh: 1%[46.1 µM]; Sm TGR block: 9%

Results for CCOc1ccc(-c2csc(-c3c(N)c(C(=O)c4ccc5c(c4)OCO5)n4ccccc34)n2)cc1 ?
VACV mCherry inh: -22%; VACV Venus inh: -12%; FMDV inh: 5%; MARV entry inh: 1%[46.1 µM]; Lassa entry inh: 9%[46.1 µM]; Sm TGR block: 0%

Results for Cc1ccc(C)c(NC(=O)C2CCN(c3cc(C)nc4c(-c5ccc(Cl)cc5)c(C)nn34)CC2)c1 ?
VACV mCherry inh: -3%; VACV Venus inh: 3%; FMDV inh: -14%; MARV entry inh: 15%[46.1 µM]; Lassa entry inh: inconclusive; Sm TGR block: 6%

How did CC(=O)Nc1ccc2c(c1)CC1(C(=O)N(C)C(=O)N(C)C1=O)C1CCCN21 (configuration not stated) do in these assays?
VACV mCherry inh: inactive; VACV Venus inh: -20%; FMDV inh: -5%; MARV entry inh: -28%; Lassa entry inh: -2%; Sm TGR block: 45µM*

Results for COCCNc1oc(-c2ccccc2)nc1S(=O)(=O)c1ccc(Br)cc1 ?
VACV mCherry inh: -5%; VACV Venus inh: 0%; FMDV inh: 16%; Lassa entry inh: inconclusive; Sm TGR block: 7%

Results for CCN1CCN(C(=O)/C=C/c2ccc(C)o2)CC1 ?
VACV mCherry inh: -13%; VACV Venus inh: 2%; FMDV inh: -20%; MARV entry inh: -4%; Lassa entry inh: 6%; Sm TGR block: inconclusive

What do the screens show for `CC(=NNc1nc2ccccc2o1)c1cc2ccccc2cn1`?
VACV mCherry inh: inconclusive; VACV Venus inh: 0.71µM*; FMDV inh: -20%; MARV entry inh: 0.35µM*; Lassa entry inh: 0.79µM*

What do the screens show for `Cc1cc(F)ccc1Nc1nc2ccc(Cl)cc2n2cnnc12`?
VACV mCherry inh: -11%; VACV Venus inh: -8%; FMDV inh: -17%; MARV entry inh: 1%[46.1 µM]; Lassa entry inh: 6%[46.1 µM]; Sm TGR block: 2%

How did Clc1ccc(Cn2c(/C=C/c3ccco3)nc3ccccc32)cc1 do in these assays?
VACV mCherry inh: inactive; VACV Venus inh: -4%; FMDV inh: -19%; MARV entry inh: inconclusive; Lassa entry inh: -4%; Sm TGR block: 28µM*

Results for COc1ccc(CC(=O)Nc2cc(C)on2)cc1 ?
FMDV inh: 22%; MARV entry inh: 3%; Lassa entry inh: 26%; Sm TGR block: 5%
